Bioassay records (PubChem)
A selection: hits, their analogues and other compounds. The true share with any hit is near 19%.
IL1B secr inh: blocks inflammasome-driven IL-1 beta release; THP-1 LPS/ATP IL-1B secretion, AlphaLISA, 16 h; active compounds read low; activity change, % at 57.5 µM; 4.7% of 360,000 active; AID 743279; in the data active = activity change below about -50%; inconclusive = mostly about -30% to -49%
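Secreted IL-1B measured by AlphaLISA bead assay after 16 h compound exposure of THP-1 cells; compounds (final up to 57.5 uM) added 1 h before LPS (250 ng/mL) and ATP (1.25 mM) stimulation; lower signal means less secretion.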
ELG1 DNA repair: blocks ELG1-dependent DNA repair in HEK293T cells; HEK293T ELG1-luciferase reporter, luminescence, 16 h; DNA damage induced by 5-fluorouridine; Potency, µM (highest dose often 46.1 µM), inactives show at the highest dose activity change, negative = inhibition, actives largely listed as inhibitors; 2.3% of 330,000 active; note: potency is the fitted concentration of half-maximal effect; nearly all actives have a fitted effect of over 55% in size
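5-Fluorouridine DNA damage + compound/DMSO, 2,000 cells/well, 16 h, 37 °C/5% CO2. ONE-Glo, 30 min RT, luminescence. Readout = decrease in reporter signal.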
HT1080-NT tox: kills 2HG-producing HT-1080-NT fibrosarcoma cells | HT-1080-NT fibrosarcoma viability, CellTiter-Glo ATP luminescence, 48 h | Potency, µM (series often up to 46.1 µM), for inactives: at the highest dose activity, negative = less viability, hits mostly cytotoxic | 1.6% of 360,000 active | AID 686970;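 note: NT is the 2HG producing partner of a matched IDH1 knockdown line; potency is the fitted concentration of half-maximal effect; 0% = DMSO-treated cells and -100% = media-only wells without cells; nearly all actives have a fitted effect of over 55% in size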
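Viability of the 2HG-overproducing fibrosarcoma line after 48 hours of compound exposure at 37 degrees C was determined by luminescence with CellTiter-Glo, and concentration-effect curves were then fitted and categorized.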
HT1080 IDH1KD tx: HT-1080 IDH1 knockdown cell toxicity (counter line) | HT-1080 IDH1 knockdown viability, ATP luminescence, 48 h | Potency, µM (doses to about 46.1 µM), for the others: at the highest dose activity, negative = toxicity, most hits filed as cytotoxic | 2% of 360,000 active | AID 686971;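 note: potency is the fitted concentration of half-maximal effect; 0% = DMSO wells and -100% = cell-free medium wells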
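% activity derives from luminescence (CellTiter-Glo), normalised to DMSO and no-cell wells. HT-1080-IDH1KD cells, 750/well, had 48 h compound exposure at 37 °C.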
TDP1 cell CPT: growth inhibition of DT40 Tdp1-/-;hTDP1 cells with camptothecin (screen for TDP1 inhibitors) | 12% of 420,000 active | AID 686979 | chicken DT40 Tdp1-/-;hTDP1 cells + 20 nM CPT, ATP luminescence, 48 h | Potency, µM (titrated, usually from 46.2 µM), without a hit: at the top dose activity change, negative = growth inhibition, usual class: inhibitors; note: potency is the fitted concentration of half-maximal effect; nearly all actives have a fitted effect of over 55% in size
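Chicken DT40 Tdp1-/- cells complemented with human TDP1, 400 cells/well, exposed to compounds plus 20 nM camptothecin for at least 48 h at 37 C; viability read as ATP content by CellTiter-Glo luminescence.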
TDP1 cell noCPT: qHTS for Inhibitors of human tyrosyl-DNA phosphodiesterase 1 (TDP1): qHTS in cells in absence of CPT | Potency, µM (highest dose often 46.2 µM), inactives show at the top dose activity change, negative = growth inhibition, hits mostly inhibitors | DT40 Tdp1-/- hTDP1 cells, no CPT, ATP luminescence, 48 h | 15% of 420,000 active; note: potency is the fitted concentration of half-maximal effect; nearly all actives have a fitted effect of over 55% in size
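Growth of hTDP1-complemented DT40 Tdp1-knockout cells is measured by ATP luminescence after at least 48 hr compound exposure at 37 °C, with DMSO substituting for the 20 nM CPT used in the parallel screen.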
An asterisk follows results filed as active; ? = inconclusive; nt = no result given; ! = not confirmed by another sample; [ ] = another dose, or the depositor's remark. Unless noted, calls come from the whole dose curve; as a rule, active = well fitted curve in the direction sought with a large enough effect; inconclusive = small, poorly fitted or top-dose-only effect, or another doubt; inactive = no such curve, though single readings can be large; an effect the other way counts as inactive or inconclusive. Unless noted, % is set by controls: 0 for no effect and ±100 for the full control effect.

SMILES | IL1B secr inh | ELG1 DNA repair | HT1080-NT tox | HT1080 IDH1KD tx | TDP1 cell CPT | TDP1 cell noCPT
COc1ccc(NC(=O)CSc2c3c(nc4ccccc24)CCCC3)c(OC)c1 | -105* | -10% | ? | ? | 21µM* | 18µM*
COc1cccc(NC(=O)Cn2c(=O)n(Cc3ccco3)c(=O)c3cc(OC)c(OC)cc32)c1 | nt | nt | nt | nt | -14% | -6%
CCCOC(=O)c1ccc(NC(=O)c2ccccc2OC)cc1 | 0 | ? | -10% | -24% | ? | ?
O=S(=O)(c1ccc(Cl)cc1)N1CCCc2ccccc21 | 22 | -6% | 3% | 1% | -21% | -25%
CC(C(=O)N1c2ccccc2CCc2ccccc21)n1nnc(-c2ccc(N(C)C)cc2)n1 (stereo unspecified) | -20 | -3% | 1% | -4% | ? | 16µM*
CCCCn1c(=O)c2c(nc3n2CCCN3Cc2ccccc2)n(C)c1=O | 26 | -3% | 19% | 22% | ? | 23µM*
CCCCN(CCCC)CCNC(=O)c1cc(=O)[nH]c2ccc(S(=O)(=O)N3CCCCCC3)cc12 | nt | nt | nt | nt | ? | 16µM*
Cc1nc2ccccn2c1C(=O)NCc1ccc2c(c1)OCO2 | 41 | 16µM* | -23% | -1% | ? | ?
O=C([O-])c1ccccc1-[n+]1c(-c2ccccc2)cc(-c2ccccc2)cc1-c1ccccc1 | 10 | 16% | -15% | -17% | 4.6µM* | 5.8µM*
Cc1sc2nc(C3CC3)nc(SCC(=O)N3c4ccccc4CC3C)c2c1C (stereo unspecified) | 0 | ? | ? | ? | 16µM* | 21µM*
CC(=O)c1nnn(-c2c(F)cccc2F)c1C | 4 | ? | 4% | 2% | -5% | -11%
CC(=O)Nc1ccc(NC(=O)c2ccc3c(c2)CCN3S(=O)(=O)c2ccc(C)cc2)cc1 | nt | nt | nt | nt | -10% | -1%
COc1ccc(Cn2ccnc2SCC(=O)Nc2cc(C(F)(F)F)ccc2Cl)cc1 | nt | nt | nt | nt | -7% | -15%
CSCCC(C)N1CCC(Oc2ccc(C(=O)NCc3ccccn3)cc2)CC1 (stereo unspecified) | 6 | nt | 2% | -1% | -20% | -5%
CCOC(=O)Nc1ccc2c(COC(=O)C(NS(=O)(=O)c3ccc(Cl)cc3)C(C)O)cc(=O)oc2c1 (stereo unspecified) | -16 | 21µM* | 0% | 0% | ? | ?
O=C(N1CCOCC1)N1c2ccccc2Sc2ccccc21 | -10 | 6% | ? | 14µM* | ? | 23µM*
COc1cccc(N2CCN(C(=O)c3cc4c(=O)n(Cc5ccccc5)ccc4nc3C)CC2)c1 | 54 | ? | ? | ? | 16µM*! | ?
CCN(CC(=O)Nc1c(F)cccc1F)C(=O)CN1C(=O)NC2(CCCC2)C1=O | 22 | ? | 8% | 5% | 11% | -15%
Nc1ccn([C@@H]2O[C@H](CO)[C@@H](O)C2O)c(=O)n1 (stereo partly specified) | 63 | nt | ? | ? | 0.037µM* | 0.041µM*
CCNC(=O)NCCCOc1cccc(CN2CCCCC2)c1 | nt | nt | nt | nt | -18% | -6%
CC1CCCCC1NC(=O)COC(=O)c1ccc2ncsc2c1 (stereo unspecified) | 1 | ? | 4% | 7% | 10% | 8%
Nc1ncnc2c1nc(Sc1ccc(Cl)cc1)n2[C@H]1OC2COP(=O)(O)O[C@H]2[C@@H]1O (stereo partly specified) | nt | nt | -11% | 0% | -21% | -10%
CCOC(=O)CN1C(=O)N[C@@H](c2cccs2)C(C(=O)OC)=C1C | 12 | nt | 9% | 1% | ? | ?
COc1ccc(CN(C(=O)c2nsc(Cl)c2Cl)C(C(=O)NC2CCCCC2)c2ccc(OC)cc2)cc1 (stereo unspecified) | -21 | -2% | ? | ? | 5.8µM* | 23µM*
COc1ccc(-n2c(Cc3cc(=O)[nH]c(=O)[nH]3)nnc2SCc2ccccc2)cc1 | -1 | 2% | 4% | -1% | -1% | 2%
COC(=O)C(NC(=O)CC(C)C)(Nc1nc2c(s1)CCCC2)C(F)(F)F (stereo unspecified) | nt | nt | nt | nt | 16µM* | 12µM*
Cc1ccc(N(C)S(=O)(=O)c2ccc3c(c2)CC(C)N3C(=O)C2CC2)cc1 (stereo unspecified) | -29 | ? | -1% | -9% | ? | ?
